The values that follow come from paper PMC12136788.

The chains are these.
B1: chr10:33190432:33190433:-_ENSG00000150093_ENST00000302278|hu_mus|hu_hu_hu_mus_True|68_98 (ssRNA)
RNA: GGGAGUUCUACAGUCCGACGAUCUACAUUUUCCAAACCUGCACAUGAAUAAAACCCUGGCCACAGAGCCCUAAAGCUACCCUACUGUGACUAAGAUGCUGCUGCUGUGAGCUUGGUGUUGCAAAAUCCGCCUGAGUAGGAUUCCAACAGAGGAUUGAGCAUCA
B2: chr6:35837335:35837336:-_ENSG00000096063_ENST00000361690|hu_mus|FALSE|FALSE (ssRNA)
RNA: GGGAGUUCUACAGUCCGACGAUCGGGCUCCUGCUCAUCCCCAGAAGGUGUAUCUGCCCGAAUGCUCUCCUCCAGCUGGGUGAUGUCCUGUCGGGUGAGUGACUGCUCUGCAGAGGAUUGGCACACCAUGGUCUCAGAGGCCGUCAACAGAGGAUUGAGCAUCA
B3: chr2:126475859:126475860:-_ENSMUSG00000027361_ENSMUST00000110424|mus_mus|FALSE|FALSE (ssRNA)
RNA: GGGAGUUCUACAGUCCGACGAUCAGUUUCUGAAGAAUUGGACAAUGGGGCAGAAGCUUCAGCUAAGGCAGCUAACGUAGCUAAUACUGACGUAGAGGAGUUUCCAAACUGAACAGCAGAUACUCCUGUUUCAUCUGUGAGGUUCAACAGAGGAUUGAGCAUCA
B4: chr17:25041749:25041750:-_ENSMUSG00000024163_ENSMUST00000117509|mus_hu|FALSE|FALSE (ssRNA)
RNA: GGGAGUUCUACAGUCCGACGAUCCGAGGGAUAGGGGCGCUUGGCCGGAGGGGGGCUGGAGGAAGAGCUGAAGAGGCGGCUGAAGAACUGCCAGAUGGUCGACUUCUUCUUCUCCUGGACGGAUGGGUGCUCUCGGGACGCUCUCAACAGAGGAUUGAGCAUCA
B5: chr17:60770872:60770873:+_ENSG00000011028_ENST00000303375|hu_hu|hu_hu_hu_mus_True|48_48 (ssRNA)
RNA: GGGAGUUCUACAGUCCGACGAUCUCUUUAAAAAAAAAAAAAAAAAGACAAACAAUAAUAGCACAUUUCGAGAAUCAAGAACUACAAAGAAAGGGCCGCUUUGAGUUUUUGUUCACAUCGUCCUGCACUGGGACACGGGGACUGCAACAGAGGAUUGAGCAUCA
B6: chr17:60770872:60770873:+_ENSG00000011028_ENST00000303375|hu_hu|hu_hu_hu_mus_True|48_88 (ssRNA)
RNA: B5 RNA with A47U, C48U, A49U, C52A, U55C
B7: chr17:60770872:60770873:+_ENSG00000011028_ENST00000303375|hu_hu|hu_hu_hu_mus_True|1_1 (ssRNA)
RNA: GGGAGUUCUACAGUCCGACGAUCUCUUUAAAAAAAAAAAAAAAAAGACAAACAAUAAUAGCACAUUUCGAGAAUCAAGAACUACAAUAGAGGGUCCGCUUUGAGUUUUUGUUCACAUCGUCCUGCACUGGGACACGACCAGGACAACAGAGGAUUGAGCAUCA
B8: chr17:60770872:60770873:+_ENSG00000011028_ENST00000303375|hu_hu|hu_hu_hu_mus_True|48_58 (ssRNA)
RNA: B5 RNA with A77U, G78C, A86G
B9: chr17:60770872:60770873:+_ENSG00000011028_ENST00000303375|hu_hu|hu_hu_hu_mus_True|18_18 (ssRNA)
RNA: GGGAGUUCUACAGUCCGACGAUCUCUUUAAAAAAAAAAAAAAAAAGACAAACAAUAAUAGCACAUUUCGAGAAUCAAGAACUACAAUAGAGGGUCCGCUUUGAGUUUUUGUUCACAACAUUGUCCCCUGGGACACGGGGACUGCAACAGAGGAUUGAGCAUCA
B10: chr17:60770872:60770873:+_ENSG00000011028_ENST00000303375|hu_hu|hu_hu_hu_mus_True|1_8 (ssRNA)
RNA: B7 RNA with C127A, U128C, G130C, G131U, A132G, C133U, A134C, C135G, G136C
B11: chr17:60770872:60770873:+_ENSG00000011028_ENST00000303375|hu_hu|hu_hu_hu_mus_True|18_88 (ssRNA)
RNA: B9 RNA with A47U, C48U, A49U, C52A, U55C
B12: chr17:60770872:60770873:+_ENSG00000011028_ENST00000303375|hu_hu|hu_hu_hu_mus_True|18_48 (ssRNA)
RNA: B9 RNA with U87A, A88G, G89A, G91A, U94G
B13: chr17:60770872:60770873:+_ENSG00000011028_ENST00000303375|hu_mus|FALSE|FALSE (ssRNA)
RNA: B5 RNA with A87U, G88A, A89G, A91G, G94U
B14: chr17:60770872:60770873:+_ENSG00000011028_ENST00000303375|hu_hu|hu_hu_hu_mus_True|18_58 (ssRNA)
RNA: B9 RNA with A77U, G78C, A86G
B15: chr17:60770872:60770873:+_ENSG00000011028_ENST00000303375|hu_hu|hu_hu_hu_mus_True|88_88 (ssRNA)
RNA: B5 RNA with A47U, C48U, A49U, C52A, U55C, A87U, G88A, A89G, A91G, G94U
B16: chr13:100200933:100200934:-_ENSMUSG00000052727_ENSMUST00000064762|mus_hu|FALSE|FALSE (ssRNA)
RNA: GGGAGUUCUACAGUCCGACGAUCAGAGGUGAGUGAGGCAUAUAAGGACAUAUCUCUGGGAGGAGCAACAUCGGAUAGAGUAUCUUCUUGGAGAGGAGAAGCGAUCUGAGAAGGGGUAUGAGCAGAAGAGGUGGACGGGGAGGCCAACAGAGGAUUGAGCAUCA
B17: chr14:21343058:21343059:-_ENSMUSG00000021816_ENSMUST00000161445|perfect_dup|FALSE|FALSE (ssRNA)
RNA: GGGAGUUCUACAGUCCGACGAUCUGUAGUUUGACUUUUUCUGUACAUUCUAUAGCCUGCAUCUUGAGCUUCAUGAGCUCUAAUAAUCGAUAACAAAUUAUUGUUUUGCAAAAAUUCACACACUGCUGGAUAGUUAUAAAAAUACAACAGAGGAUUGAGCAUCA
B18: chr2:216981417:216981418:+_ENSG00000079246_ENST00000392132|hu_hu|hu_hu_hu_mus_True|58_68 (ssRNA)
RNA: GGGAGUUCUACAGUCCGACGAUCCUGAUACUGGUCCUUGCCAGCAAGGGCAUUAUCAGUGCCAUCUGUACCAAACAGGACUAAAGCAAUCUCAUCUUUGCUCUCCGAAAAUACCUGUCGUUGGACAAACAUAGUCAUCACUUUCAACAGAGGAUUGAGCAUCA
B19: chr6:40197388:40197389:+_ENSMUSG00000057716_ENSMUST00000061740|mus_mus|mus_mus_mus_hu_False|68_108 (ssRNA)
RNA: GGGAGUUCUACAGUCCGACGAUCGAGUUGUCAGUUUGGAUUUAUUCCACCUCUGUUUGGGUGCUAGUAAGAUAGAUUGUUAUUUUGGGAUUCAUGGCCUUGAAUAUCAAGAGGGAAAGGAAGAGGAUGGAAAGAGUCAAGAGUCAACAGAGGAUUGAGCAUCA
B20: 33360611_33360731_3434_3pUTR_ENSMUSG00000024378_ENSMUST00000025236|mouse|control|control (ssRNA)
RNA: GGGAGUUCUACAGUCCGACGAUCCUAUGGACUGCUAUAAGCCCUUCCCCCAGCCCCAGGUACUUUUGCAAGAGCAGAGAACGCUCUUUCACUACCAUCACCUCCCAGCCUCUGCUGGGAUACUCUGAGUUACACGUAUGGCUUCAACAGAGGAUUGAGCAUCA
B21: chr7:7679991:7679992:-_ENSG00000106399_ENST00000396682|hu_hu|hu_hu_hu_mus_False|8_8 (ssRNA)
RNA: GGGAGUUCUACAGUCCGACGAUCUGGGAUGAAUCUUUUCCAGCUUCCCCACGAAGCACACGGGCCGGUCGAUAUACUGUGGUAACAUGCUGGCGUUGACGCGCGCUUUGGGGAGCUGCAUUAUGUCCACCAUGAUUCUGCCGCCAACAGAGGAUUGAGCAUCA
B22: 142153747_142154939_927_CDS_ENSG00000109445_ENST00000262990|human|control|control (ssRNA)
RNA: GGGAGUUCUACAGUCCGACGAUCAUAAGCAUCAUACCCAGAAGCUCCAUCUCCCUCUUCACCUCCAGUCUGCCUGCCAAAUUUCAGGGAGCGUGUUGACAUGCUAAGGUCCUUAGUCUCCUGAGUUUCAUGCCCACAUUUAGGCAACAGAGGAUUGAGCAUCA

Substitutions are numbered along the chain they refer to. Whole data set: some 24,000 sequences, median “enrichment r” near 0.99, cut for the highest 2% near 3.7. The full list was thinned out, with the highest values kept by preference.

The target of the assay is T1, UNK ZnF1-3 (human, UniProt Q9C0B0 31-174).
T1 sequence: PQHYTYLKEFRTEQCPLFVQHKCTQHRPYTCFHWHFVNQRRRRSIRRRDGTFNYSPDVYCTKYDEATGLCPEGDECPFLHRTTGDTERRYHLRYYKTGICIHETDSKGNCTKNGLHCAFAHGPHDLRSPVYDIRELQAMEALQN
Description: nsRBNS (natural sequence RNA bind-n-seq); RBNS binding buffer (assumed for nsRBNS): 25 mM Tris pH 7.5, 150 mM KCl, 3 mM MgCl2, 0.01% Triton X-100, 500 ug/ml BSA, 20 U/ml SUPERase-In, 4 C; UNK is unkempt and MSI1 is Musashi-1; names of the RNAs are library labels; protein concentration not given here; high values mean tight binding.
For the molecule B1, the binding signal amounted to 0.909 enrichment R.

In turn, B2 had a binding signal of 3.58 enrichment R.

As for B3, the binding signal was 1.31 enrichment R.

For B4, the binding signal turned out to be 1.43 enrichment R.

For the molecule B5, the binding signal is 3.87 enrichment R.

B6: the binding signal is 3.6 enrichment R.

Take B7: the binding signal came out at 3.11 enrichment R.

In turn, B8 gave a binding signal of 3.59 enrichment R.

B9 had a binding signal of 4.15 enrichment R.

As to B10, the binding signal was 3.63 enrichment R.

Molecule B11 registered a binding signal of 3.34 enrichment R.

The molecule B12 came in with a binding signal of 3.63 enrichment R.

For the molecule B13, the binding signal came to 4.24 enrichment R.

In turn, B14 had a binding signal of 3.65 enrichment R.

On to B15, for which the binding signal amounted to 4.21 enrichment R.

The molecule B16 registered a binding signal of 3.67 enrichment R.

Molecule B17 registered a binding signal of 1.03 enrichment R.

In the case of B18, the binding signal was 0.678 enrichment R.

B19 came in with a binding signal of 2.09 enrichment R.

In turn, B20 gave a binding signal of 0.77 enrichment R.

For B21, the binding signal came out at 0.487 enrichment R.

B22 registered a binding signal of 1.39 enrichment R.
